# Source: PubChem BioAssay
# Pol eta inh = qHTS for Inhibitors of Polymerase Eta. recombinant Pol eta, fluorescent DNA replication assay. 390,000 tested, 1.2% active. DNA polymerase eta (Homo sapiens), Q9Y253. AID 588591, 2011. Potency, µM (titrated, usually from 114 µM), inactives show at the highest dose activity change, negative = inhibition, actives largely listed as inhibitors; note: potency is the fitted concentration of half-maximal effect; % is set by controls: 0 for no effect and ±100 for the full control effect
#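 Pol eta at 10 nM preincubated with compounds 15 min at room temperature; reaction started with fluorescent substrate (50 nM final) and read kinetically at 0 and 10 min.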
# POLB inh = qHTS Assay for Inhibitors of DNA Polymerase Beta; P06746; Pol beta primer extension/strand displacement, fluorescence kinetic; Potency, µM (titrated, usually from 114 µM), for inactives: at the highest dose activity change, negative = inhibition, most hits filed as inhibitors; 340,000 tested, 1.3% active; note: potency is the fitted concentration of half-maximal effect; % is set by controls: 0 for no effect and ±100 for the full control effect
#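 Enzyme-only controls used 10 nM Pol beta; buffer lacking enzyme served as negative control. Compound preincubated 15 min, then 50 nM substrate added; 0 and 10 min reads at room temperature.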
# POLI inh = qHTS for Inhibitors of Polymerase Iota. AID 588590, 2011. DNA polymerase iota (Homo sapiens), Q9UNA4. 390,000 tested, 1% active. Potency, µM (top dose mostly 115 µM), inactives show at the highest dose activity, negative = inhibition, usual class: inhibitors. Pol iota fluorescent replication assay, 10 min; note: potency is the fitted concentration of half-maximal effect
#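 Pol iota at 10 nM preincubated 15 min with compounds at room temperature; reaction started with fluorescent substrate, 50 nM final. Fluorescence read kinetically at 0 and 10 min; buffer-only wells as negative control.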
# PI5P4K alpha inh = qHTS for Inhibitors of phosphatidylinositol 5-phosphate 4-kinase (PI5P4K); max response, %; AID 652105, 2013; 330,000 tested, 1.2% active; PI5P4Kalpha enzyme, ADP-Glo luminescence, 60 min; hits give low values; active = max response of -50% or lower; inconclusive = between -30% and -50%; inactive = -30% or higher; note: value at the top dose of about 77 µM; % is set by controls: 0 for no effect and ±100 for the full control effect
#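 qHTS, 1536-well: enzyme/substrate mix, compound by pin tool, 5 microM ATP final; RT 60 min; ADP-Glo reagents 1 (45 min) then 2 (30 min); luminescence.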
# Pol kappa inh = qHTS for Inhibitors of Polymerase Kappa; purified Pol kappa, fluorescent DNA synthesis assay, 10 min; Potency, µM (highest dose often 107 µM), without a hit: at the top dose activity, negative = inhibition, usual class: inhibitors; 400,000 tested, 0.53% active; note: potency is the fitted concentration of half-maximal effect; % is set by controls: 0 for no effect and ±100 for the full control effect
# Target sequence (Q9UBT6 whole entry, looked up): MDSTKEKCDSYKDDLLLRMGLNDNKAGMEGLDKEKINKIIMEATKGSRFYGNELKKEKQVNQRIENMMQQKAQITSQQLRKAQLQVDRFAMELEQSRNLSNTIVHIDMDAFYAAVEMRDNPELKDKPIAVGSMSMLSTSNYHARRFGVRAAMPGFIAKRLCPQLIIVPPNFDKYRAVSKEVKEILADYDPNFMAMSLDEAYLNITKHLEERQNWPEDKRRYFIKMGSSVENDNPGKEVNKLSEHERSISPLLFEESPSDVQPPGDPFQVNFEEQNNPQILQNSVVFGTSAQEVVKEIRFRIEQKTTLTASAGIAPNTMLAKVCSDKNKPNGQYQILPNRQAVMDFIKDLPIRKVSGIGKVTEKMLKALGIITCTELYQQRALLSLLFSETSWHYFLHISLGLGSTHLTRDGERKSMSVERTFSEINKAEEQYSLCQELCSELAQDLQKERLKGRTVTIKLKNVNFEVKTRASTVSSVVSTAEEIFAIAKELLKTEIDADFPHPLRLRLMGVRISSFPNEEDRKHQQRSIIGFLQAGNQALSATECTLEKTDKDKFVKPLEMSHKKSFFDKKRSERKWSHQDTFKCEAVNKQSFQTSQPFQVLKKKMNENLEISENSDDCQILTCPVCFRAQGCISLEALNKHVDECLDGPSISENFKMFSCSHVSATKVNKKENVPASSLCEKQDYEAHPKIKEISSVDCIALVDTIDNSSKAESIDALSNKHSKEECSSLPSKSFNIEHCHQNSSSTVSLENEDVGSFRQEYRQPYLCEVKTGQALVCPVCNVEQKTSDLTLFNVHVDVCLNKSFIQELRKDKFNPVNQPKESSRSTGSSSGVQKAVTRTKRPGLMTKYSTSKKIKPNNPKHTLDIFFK
#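 Pol kappa 10 nM + cpd, 15 min RT; start w/ substrate 50 nM final; fluorescence kinetic read, 0 and 10 min. Neg ctrl: buffer, no enzyme.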
# WRN helicase inh = qHTS for Inhibitors of WRN Helicase | WRN helicase unwinding, fluorescent forked duplex, kinetic | Potency, µM (doses to about 114 µM), without a hit: at the top dose activity change, negative = inhibition, most hits filed as inhibitors | 360,000 tested, 0.46% active; note: potency is the fitted concentration of half-maximal effect; % is set by controls: 0 for no effect and ±100 for the full control effect; nearly all actives have a fitted effect of over 55% in size
#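 Kinetic fluorescence helicase assay: unwinding of a quenched forked DNA duplex (100 nM final) with 2 mM ATP final raises red fluorescence (525/598 nm). Compounds sat 15 min at room temperature with 20 nM WRN beforehand.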
# The depositor's hits bear a star; ? = inconclusive; nt = not tested or not shown; [ ] = dose if it differs, or a comment. This is a sample that favours compounds with a hit; in the whole collection about 2.8% have one here. Unless noted, calls come from the whole dose curve; as a rule, active = well fitted curve in the direction sought with a large enough effect; inconclusive = small, poorly fitted or top-dose-only effect, or another doubt; inactive = no such curve, though single readings can be large; an effect the other way counts as inactive or inconclusive.
SMILES,Pol eta inh,POLB inh,POLI inh,PI5P4K alpha inh,Pol kappa inh,WRN helicase inh
CC(Cc1ccc(O)c(O)c1)C(C)Cc1ccc(O)c(O)c1 (stereo unspecified),28µM*,nt,45µM*,-82*,10µM*,18µM*
COc1cc(C(=O)ONC(=O)c2ccc(OC(F)F)cc2)cc(OC)c1OC,79µM*,32µM*,?,-4,-24%,-11%[11.6 µM]
CCn1c(SCC(=O)N2c3ccccc3Sc3ccccc32)nnc1-c1ccco1,-14%,45µM*,15%,nt,-4%[60.1 µM],-17%
O=C(O)c1cc(N(Cc2ccccc2O)Cc2ccccc2O)ccc1O,nt,nt,14µM*,nt,45µM*,nt
CCCc1cc(=O)[nH]c(SCC)n1,-3%,4%,-12%,nt,-1%,-15%
CCc1cc(-c2n[nH]c(C)c2-c2ccccc2Cl)c(O)cc1OC,-16%,5%,89µM*,16,0%,-18%
CCOCCn1c(=O)c2c(nc3n2CCN3c2ccc(C)c(C)c2)n(C)c1=O,-11%,20µM*,?,nt,-7%,nt
S=c1[nH]nc(-c2ccncc2)n1Cc1ccco1,-12%,7%,-1%,nt,3%,5%
CCOC(=O)Cc1csc(NC(=O)c2csc(C)c2)n1,-5%,-9%,15%,nt,-4%,1%
CN(C)c1ccc(C=O)c(O)c1,nt,nt,50µM*,nt,?,nt
Cc1c(C(=O)O)cnc2c([N+](=O)[O-])cnn12,?,?,60%,-55*,-33%,79µM*
CCOc1ccc(C(=O)NC(=S)Nc2cc(C)ccn2)cc1[N+](=O)[O-],-7%,32µM*,?,-4,-4%,0%
COc1cc2nc(N(C)C)nc(N)c2cc1OC,5%,45µM*,?,5,-8%,-21%
COc1cc(/C=C2\SC(=S)N(NS(=O)(=O)c3ccc(C)cc3)C2=O)cc(OC)c1OC,-2%,13%,-23%,-17,-19%,-30%
CCCOc1ccc(CNC(=O)Cc2cccs2)cc1,-10%,?,34%,-2,-2%,-6%[57.1 µM]
COC(=O)c1c(NC(=O)c2ccoc2C)sc2c1CCC2,?,22µM*,?,-29,?,-17%
Cc1ccc(C)c(SCC(=O)Nc2ccc(S(=O)(=O)Nc3ncccn3)cc2)c1,50µM*,?,?,?,0%,-9%[11.6 µM]
COc1cc2ccccc2cc1C(=O)Nc1cccc(-c2nc3cc(C)c(C)cc3o2)c1,-18%,-23%,1%,nt,-6%,nt
Cc1ccc(O)c(N=CC2=C(O)c3ccccc3C2=O)c1,18µM*,?,?,?,-25%,-11%[11.6 µM]
COc1ccccc1NC(=O)CSc1nc(=O)n(CCN2CCOCC2)c2c1CCC2,-10%,nt,26%,4,-11%,-1%
Cc1ccc(Cl)cc1NC(=S)N(Cc1ccco1)C(C)c1cccs1 (stereo unspecified),-12%,8%,79µM*,8,-2%,-6%
O=C(O)c1cccc(CN2C(=O)S/C(=C/c3cccc([N+](=O)[O-])c3)C2=O)c1,79µM*,-9%,?,-30,-4%,-6%[11.6 µM]
Nc1nc(=S)c2ncn([C@@H]3O[C@H](CO)[C@@H](O)[C@H]3O)c2[nH]1,-3%,nt,-4%,-77*,8%,7%
Cc1cc(C)c2nc3s/c(=C/c4ccccc4)c(=O)n3c2c1,nt,-1%,nt,nt,nt,nt
NS(=O)(=O)c1ccc(N/N=C/c2ccccc2C(=O)O)c([N+](=O)[O-])c1,-5%,1%,58%,-7,-18%,-16%
SMILES,Pol eta inh,POLB inh,POLI inh,PI5P4K alpha inh,Pol kappa inh,WRN helicase inh
O=C(COc1ccc(S(=O)(=O)N2CCOCC2)cc1Cl)N1CCCC1,-11%,24%,20%,-1,0%,-3%[57.1 µM]
Cc1ccc(S(=O)(=O)N2Cc3ccccc3CC2C(=O)Nc2ccc3c(c2)OCO3)cc1 (stereo unspecified),10µM*,22µM*,?,-51*,50µM*,-36%
O=C(NNC(=O)c1cccc2ccccc12)c1ccc(Br)cc1,-6%,nt,84%,6,-3%,-17%
Cc1ccc(S(=O)(=O)O)cc1C,nt,nt,nt,nt,8%[60.1 µM],nt
COc1cc(C[C@@H](C)[C@@H](C)Cc2ccc(O)c(OC)c2)ccc1O,-11%,nt,2%,10,-11%,-6%
CCc1ccc(NC(=O)Cc2c(C(=O)O)n(C)c3ccccc23)cc1,-13%,?,-22%,0,1%,-9%
O=c1c(O[C@@H]2O[C@H](CO)[C@@H](O)[C@H](O)[C@H]2O)c(-c2ccc(O)c(O)c2)oc2cc(O)cc(O)c12,nt,1.8µM*,nt,nt,nt,nt
COc1cc(/C=C2\SC(=S)N(NC(=O)c3ccc(O)cc3)C2=O)ccc1O,?,13µM*,50µM*,-22,?,28µM*
CCCc1cc(=O)[nH]c(-n2[nH]c3c(c2=O)CCCC3)n1,-14%,12%,16µM*,2,-17%,?
CCC(CO)Oc1cc(NCc2ccccc2)c2ncn(C(C)C)c2c1 (stereo unspecified),-9%,nt,18µM*,-1,11%,1%[11.6 µM]
Cc1ccccc1NC(=O)CSc1nc(-c2cccs2)nc2cc(=O)[nH]n12,-14%,?,89µM*,nt,?,nt
COc1ccc(OC)c(C2Nc3c(Cl)ccc(C(=O)O)c3C3C=CCC32)c1 (stereo unspecified),-8%,1%,53%,-8,-13%,?
O=C(NC1CCCCC1)c1c[nH]c2ccc(S(=O)(=O)Nc3ccccc3F)cc2c1=O,?,25µM*,?,nt,-14%,nt
COc1ccc(C2CCCN2C(=S)Nc2ccc(C)cc2Cl)cc1OC (stereo unspecified),-18%,-2%,25%,-4,14%,1%
CC(C)[C@H](NC(=O)OCc1ccccc1)C(=O)OCC(=O)NCc1ccco1,50µM*,nt,16µM*,?,-25%,-28%
N[C@H](C(=O)N[C@@H]1C(=O)N2C(C(=O)O)=C(Cl)CS[C@@H]12)c1ccccc1,nt,nt,nt,nt,-8%[12 µM],nt
O=C1C(=O)N(Cc2ccco2)C(c2cccs2)/C1=C(\O)c1cccc([N+](=O)[O-])c1 (stereo unspecified),-11%,-12%,14%,-79*,4%,-1%
CC(=O)c1ccc(NC(=O)c2ccc(NC(=O)c3ccco3)cc2)cc1,9%,28%,-19%,1,-11%,-3%
